The campaign covered roughly 400,000 compounds. About 13,000 (3.2%) were called active. Entries that show only a call come without a potency. Another 18% or so got no clear call; they are omitted. Calls follow the shape of the dose curve; as a rule, active = well fitted cell-killing curve with a large enough effect; inconclusive = small, poorly fitted or top-dose-only effect, or effect the other way; inactive = flat fitted curve, though single readings scatter. The sample as a whole holds a higher share of actives than the screen did.
Potency is read from the fitted curve at half-maximal effect.

This experiment is described as follows: qHTS assay for MDR1-selective chemotherapeutics: Primary screen using the drug-selected MDR subline cells KB-V1. Also: nearly all actives have a fitted effect of over 60% in size. The settings on record: KB-V1 MDR cells viability, CellTiter-Glo, 72 h; series mostly up to 46.1 µM. The text has this:
A prime difficulty in effectively treating cancer is the development of cellular resistance to multiple structurally unrelated anticancer drugs, a phenomenon known as multidrug resistance (MDR). […] Numerous strategies to overcome P-gp-mediated MDR have been explored, including the design of drugs that evade recognition and efflux, and development of inhibitors to block efflux and restore drug accumulation. […] An alternative approach is to exploit resistance by identifying drugs that target MDR cells over the non-resistant parental cells from which they were selected. […] The development of MDR1-selective agents represents a new strategy for resolving multidrug resistance, as it remains a long-standing clinical challenge for cancer chemotherapy.
Our goal is to identify compounds that selectively kill P-gp-expressing MDR cells. We will identify MDR1-selective compounds by comparing toxicity of compounds in the screening library against parental, drug-naive (KB-3-1) adenocarcinoma cells as well as their drug-selected MDR sub-line (KB-V1). The differential toxicity of compounds against these two cell lines will be used to identify MDR1-selective compounds, whose cytotoxicity is potentiated, rather than diminished, by P-gp expression. This assay will be utilized to conduct a quantitative high-throughput screen (qHTS) in collaboration with the NIH Chemical Genomics Center to identify selective agents, and probe hits arising from the screen will be validated using secondary assays and characterized through a well-established follow-up research program. This screen was run against the entire NCGC library collection of about 400,000 compounds.
NIH Molecular Libraries Probe Production Network [MLPCN]
NIH Chemical Genomics Center [NCGC]
PI: Michael Gottesman, National Cancer Institute, NIH
Briefly, 5 microL of media containing either KB-V1 cells (columns 1-2, 4-48) are dispensed into Greiner white, treated solid-bottom 1536-well assay plates (media-only control is added to column 3). Compounds are then transferred via Kalypsys pin tool equipped with 1536-pin array (10 nL slotted pins, V&P Scientific, San Diego, CA). Following addition of compound, the plates are incubated at 37 degrees C for 72 hours. CellTiter-Glo (2.5 µL/well) is then added, and the plates are read in a ViewLux reader (Perkin-Elmer, clear luminescence filter, 1 second exposure, 1x binning) following a 10 minute incubation. All cells are dispensed in DMEM phenol-red free media containing 10% FBS.
Library plates were screened starting from the lowest and proceeding to the highest concentration. Vehicle-only plates, with DMSO being pin-transferred to columns 5-48, will be inserted uniformly at the beginning and the end of each library in order to monitor and record any shifts in the background, which can be affected by reagent dispensers or loss in enzyme activity over time. Screening data will be corrected, normalized, and concentration-effect relationships will be derived by using publicly-available NCGC, NCATS curve fitting algorithms (http://ncgc.nih.gov/pub/openhts).
Regarding `CC1(C)Cc2cccc(OCC(N)=O)c2O1`, the Potency entry was “inactive”.

Regarding `NC(=O)c1ccccc1N(Cc1ccccc1)S(=O)(=O)c1ccccc1`, the Potency entry was “inactive”.

Take `COc1ccc(CN2C(=O)CC(Cc3ccc(C)cc3)C2=O)cc1OC` (stereo not given): the Potency is 18.4 µM (active).

For the compound `COC(=O)c1cc(C(=O)OC)cc(N2C(=O)CC(N3CCN(c4ccccc4)CC3)C2=O)c1` (stereo not given), the Potency entry was “inactive”.

Regarding `CCCNC(=O)c1cc(C2CCCCN2S(=O)(=O)c2ccc(C#N)cc2)on1` (stereo not given), the Potency result is “inactive”.

In the case of `Cc1cccc(-c2cnc(C(O)c3cc(C)cc(C)c3)[nH]2)c1` (stereo not given), the Potency entry is “inactive”.

On to `COCCCNC(NC(=O)c1ccc(C)cc1)C(Cl)(Cl)Cl` (stereo not given), for which the Potency is 20.6 µM (active).

With `Fc1ccc2[nH]c3c(N4CCN(Cc5ccc6c(c5)OCO6)CC4)ncnc3c2c1`, the Potency is 9.2 µM (active).

As for `COc1ccc(CN2C(=O)C(CC(=O)NCCCCc3ccccc3)CC(C(=O)N3CCOCC3)=C2C)cc1` (stereo not given), the Potency result was “inactive”.

Take `CCOc1ccccc1N1CCN(C(=O)c2ccc3[nH]c(C)c(C)c3c2)CC1`: the Potency is 6.51 µM (active).

For the compound `CNC(=O)C[C@H]1C(=O)N(c2ccc(OC)cc2)C[C@@H]1Cc1ccccc1`, the Potency entry was “inactive”.

`CCCCCOC(=O)NCCOC(=O)Nc1ccc(C(=O)OCC)cc1`: the Potency is 16.4 µM (active).

As for `CC(=O)Nc1ccc(SCC(=O)Nc2ccccc2Oc2ccccc2)cc1`, the Potency is 4.61 µM (active).

For `Cc1cccc(C(=O)OCC(=O)Nc2ccc(F)cc2)c1`, the Potency entry was “inactive”.

With `CCCCC[C@@H]1C=C(C(=O)OCC)[C@H](c2ccccc2)N1S(=O)(=O)c1ccc(C)cc1`, the Potency entry is “inactive”.

With `COc1ccc(C(=O)N2CC3(C)CC2CC(C)(C)C3)cc1OC` (stereo not given), the Potency is 23.1 µM (active).

With `COC(C(=O)Nc1ccc(C(C)=O)cc1)c1ccccc1` (stereo not given), the Potency entry is “inactive”.

For `CCC(C)C(CO)NC(=O)/C=C/[C@H]1O[C@@H](n2cnc3c(NC(=O)c4ccccc4)ncnc32)[C@H](O)[C@@H]1O` (stereo not given in full), the Potency entry is “inactive”.

As for `CC(=O)c1cccc(NC(=O)[C@@H](NC(N)=O)C(C)C)c1`, the Potency entry was “inactive”.

As to `CCC1CCCCN1CCNS(=O)(=O)c1ccc2c(c1)CCN2C(C)=O` (stereo not given), the Potency entry was “inactive”.

On to `CCCCCCN1CCN(C2CN(Cc3cn(CCCCCC)nn3)S(=O)(=O)C2)CC1` (stereo not given), for which the Potency entry is “inactive”.

In the case of `Cc1ccc(Cl)cc1N1CCN(C(=O)C2CCC(CNS(=O)(=O)c3cccs3)CC2)CC1` (stereo not given), the Potency is 10.3 µM (active).

Consider `Fc1ccc(-c2nnc(CSc3nnc(-c4ccc5c(c4)OCO5)o3)o2)cc1`, for which the Potency entry is “inactive”.

For the compound `O=C(CSc1nc2ccccc2c(=O)n1-c1ccc(F)cc1)NC1CC1`, the Potency entry is “inactive”.

As for `CCN(CC)CCn1c(N)c(S(=O)(=O)c2ccccc2)c2nc3ccccc3nc21`, the Potency result is “inactive”.

Turning to `CCCCCCN1C[C@@H](O)[C@H](n2cc(COC(=O)c3ccccc3)nn2)C[C@@H]1c1ccc(Cl)cc1`, the Potency result was “inactive”.

For the compound `CCOC(=O)C1CCCN(C(=O)c2cccc3ccccc23)CC1` (stereo not given), the Potency result is “inactive”.

For `Cc1ccn(CC(=O)NC2CCCN(Cc3ccccc3F)C2)n1` (stereo not given), the Potency result is “inactive”.

As for `CN(C(=O)CSc1nnnn1-c1ccccc1)C1CCCCC1`, the Potency entry is “inactive”.

Take `O=c1[nH]c(CN2CCOCC2)nc2cc(Cl)ccc12`: the Potency entry is “inactive”.

On to `OCCC#Cc1ccc(N2C(c3ccsc3)=Cc3ccc(F)cc3C2c2c[nH]c3ccccc23)cc1` (stereo not given), for which the Potency entry is “inactive”.

As for `Fc1ccc(-n2c(Cc3ccccc3)nnc2SCc2nc(-c3ccc(Cl)cc3)no2)cc1`, the Potency is 14.6 µM (active).

`C=CCOc1cccc(C2NC(=O)c3ccccc3O2)c1` (stereo not given): the Potency result is “inactive”.

With `COc1ccc(NC(=O)CCC(=O)Nc2cc(OC)c(NC(=O)c3ccco3)cc2OC)c(OC)c1`, the Potency entry was “inactive”.

For `CCOC(=O)N(C)c1c(CC)nc2c(OCc3ccccc3C(=O)OC)cccn12`, the Potency entry was “inactive”.

In the case of `CC(C)CC(COCc1ccc(Cl)cc1)N1CCN(C(=O)c2ccc(C(F)(F)F)cc2)CCC1=O` (stereo not given), the Potency is 20.6 µM (active).

Regarding `Cc1nnc(OCC(=O)NCCC2=CCCCC2)c2ccccc12`, the Potency entry is “inactive”.

On to `Cc1nc(-c2ccc(F)cc2)c(CC(=O)Nc2cccc(S(=O)(=O)N3CCOCC3)c2)s1`, for which the Potency entry is “inactive”.

With `Cc1nc2ccc(S(=O)(=O)N(CC(=O)Nc3ccc(F)cc3)Cc3ccccc3)cc2s1`, the Potency result was “inactive”.

As to `CCCCCc1c(Cc2ccccc2)ncn1CCc1ccccc1OC`, the Potency entry was “inactive”.

As to `COc1ccccc1CNc1nc(Nc2ccccc2Cl)c2sccc2n1`, the Potency result was “inactive”.

Consider `CC(=O)NC(c1ccccc1)c1nc(-c2cccc(C(C)C)c2)cs1` (stereo not given), for which the Potency result was “inactive”.

With `COc1ccccc1CNC(=O)CCCCn1c(=O)c2ccccc2n(CC(=O)Nc2cc(Cl)ccc2C)c1=O`, the Potency entry is “inactive”.

For `CCOC(=O)c1ccc(NC(=O)Cc2cccs2)cc1`, the Potency result is “inactive”.

Take `OCCc1ccc(NCCc2ccco2)cc1`: the Potency result was “inactive”.

With `CCCCNC(=O)C1CCCN(c2nnc(C)c3c(C)n(-c4ccc(Cl)cc4)nc23)C1` (stereo not given), the Potency entry is “inactive”.

For `COc1ccc(-c2csc(N3CCN(Cc4ccc5c(c4)OCO5)CC3)n2)cc1`, the Potency was 13 µM (active).

Consider `O=C(CSc1ncc(CO)n1Cc1ccc(F)cc1)NCc1ccco1`, for which the Potency result is “inactive”.

Take `CCOC(=O)c1c(NC(=S)SC)sc(C(=O)N2CCc3ccccc3C2)c1C`: the Potency result is “inactive”.

For the compound `O=C(C=CC(=O)Nc1ccc(F)cc1F)Nc1ccc(F)cc1F`, the Potency entry was “inactive”.

The values are drawn from PubChem BioAssay AID1347076 (National Center for Advancing Translational Sciences (NCATS), 2019).
